# Calb FLC = C. albicans growth modulation with fluconazole; C. albicans CaCi-2 (fluconazole-resistant clinical isolate) + fluconazole, Alamar Blue growth, 48 h; growth inhibition, % (no concentration beside the values); 0.57% of 300,000 active;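 active = growth inhibition above about 58% in most replicates, limit read from the data, passing the limit was not always enough; inconclusive = exactly half the replicates above a set limit; inactive = most replicates below a set limit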;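 note: all wells also contain fluconazole at 8 µg/ml as a sub-toxic cotreatment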
# Jurkat NFkB inh = lowers PMA/ionomycin-induced NF-kB signal in Jurkat cells | 0.53% of 330,000 active | inhibition, % at 4 µM | PMA/ionomycin-induced NF-kB luciferase reporter, luminescence; in the data active = inhibition above about 50%
# Shn3 3UTR inh = reduces Shn3 3'UTR luciferase signal in osteoblasts; 0.52% of 360,000 active; AID 588674; Clone20 osteoblast Shn3 3'UTR firefly luciferase, 24 h; inhibition, % at 12.5 µM;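 active = mean inhibition of at least 75% with every replicate also reaching 75%; inconclusive = mean inhibition at least 75% but some replicate below; inactive = mean inhibition below 75%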
# Beta cell apopt = blocks beta cell apoptosis. INS-1E cytokine-induced death, ATP luminescence, 48 h; percent of positive-control rescue, neutral wells zero. protection from apoptosis, % (no concentration beside the values). 0.8% of 300,000 active. AID 435005;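 active = Every replicate reaches about 75%, or at least half do and their mean reaches it too, limit read from the data; inconclusive = At least half of replicates reach the limit but their mean does not; inactive = Under half of replicates reach the limit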;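 note: higher means more ATP so stronger rescue from cytokine killing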
# 697 NFkB inh = lowers PMA/ionomycin-induced NF-kB signal in 697 B cells; 697 B-cell NF-kB luciferase reporter, 16 h; inhibition, % at 4 µM; 0.33% of 330,000 active; AID 435022; in the data active = inhibition above about 35%
# Jurkat NFkB conf = inhibitors of the PMA/ionomycin-induced NF-kB reporter in Jurkat cells, retest. shares compounds with Jurkat NFkB inh. Jurkat NF-kB luciferase, 16 h. inhibition, % at 4 µM. 27% of 2,700 active. AID 435020;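 active = inhibition reaching about 45% at 4 µM in either replicate, limit read from the data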
# A number is an active result; n = inactive; u = inconclusive; x = no result given. A selection: hits, their analogues and other compounds. The true share with any hit is near 2%.
SMILES,Calb FLC,Jurkat NFkB inh,Shn3 3UTR inh,Beta cell apopt,697 NFkB inh,Jurkat NFkB conf
C/C(CC(=O)Nc1ccc2c(c1)OCO2)=N\NC(=O)C(c1ccccc1)c1ccccc1,n,n,n,n,n,x
CCCN(C(=O)/C=C/c1nc2ccccc2s1)C1CCS(=O)(=O)C1 (stereo unspecified),x,n,n,n,n,x
Cc1cc2c(cc1C)C(=O)C(Br)=C(N)C2=O,x,x,n,x,x,x
C/C(=N\NC(=O)c1cccc2ccccc12)c1ccccn1,n,95,90,x,n,n
O=C1c2ccccc2C(=O)c2c1cccc2-n1nnc2ccccc21,n,n,n,n,n,x
O=C(Nc1cccc(F)c1)Nc1ccc2c(c1)OCO2,n,n,n,n,n,x
Cc1noc(C)c1COc1ccc(C(=O)NNC(=O)c2ccccc2F)cc1,x,56,n,n,n,n
CC(C(=O)O/N=C(\N)c1ccccn1)c1ccc([N+](=O)[O-])cc1 (stereo unspecified),n,n,n,n,n,x
Cc1cccnc1NC(=S)NC(=O)c1cccs1,n,n,n,n,n,n
CCCC(=O)N1CCC1(C)C(=O)Nc1ccc2nccnc2c1 (stereo unspecified),x,x,n,x,x,x
COc1ccc2nc(SCC(=O)NC3CCCC3)c(C)cc2c1,n,50,n,n,n,n
Cc1cc(N2CCCCC2)nc(NCc2ccccc2)n1,n,68,88,n,n,n
Cc1ccn(-c2ccc(NC(=O)c3cccs3)cc2)n1,n,n,n,n,n,n
COc1ccc(-c2c(-c3cc(OC)c(OC)c(OC)c3)noc2C)cn1,n,66.0,n,n,n,n
CCn1ncc(C2=NOC(C(=O)NCc3ccc(Cl)cc3)C2)c1C (stereo unspecified),n,74.1,n,n,n,49.6
N/C(=N\OC(=O)/C=C/c1ccccc1Cl)c1cccnc1,n,n,n,n,n,x
C/C(=N\NC(=O)C(c1ccccc1)c1ccccc1)c1ccccn1,n,79,88,88,n,n
Cc1cccc(N2CCN(S(=O)(=O)c3cc(-c4cc(C)no4)ccc3C)CC2C)c1 (stereo unspecified),n,64,n,n,n,n
Cc1cc(NC(=O)c2cc3cccc([N+](=O)[O-])c3[nH]2)ccc1F,n,n,n,n,n,n
Cc1ccc(Nc2nc(N/N=C/c3c[nH]c4ccccc34)nc(N3CCOCC3)n2)cc1,n,89,n,n,n,n
CCOn1c(-n2nc(C)cc2C)nc2ccccc2c1=O,n,n,n,n,n,x
CC(=O)Nc1ccc(-c2ccnc3c2CC(C)(C(=O)NCc2ccco2)O3)cc1 (stereo unspecified),x,x,n,x,x,x
CS(=O)(=O)c1ccc2nc(NC(=O)c3ccco3)sc2c1,n,n,n,n,n,x
CCCNC(=O)CSc1nnc(NC(=O)C2CC(=O)N(c3ccccc3OC)C2)s1 (stereo unspecified),x,x,n,x,x,x
CC1(c2nnc(-c3cccc(Cl)c3)o2)CC(c2ccc(Cl)cc2)=NO1 (stereo unspecified),n,n,n,n,n,x
SMILES,Calb FLC,Jurkat NFkB inh,Shn3 3UTR inh,Beta cell apopt,697 NFkB inh,Jurkat NFkB conf
CC(C)(C)c1ccc(C(=O)N2[C@H](COCc3ccccc3)C=CS2(=O)=O)cc1,x,x,n,x,x,x
Cc1noc(C)c1COc1ccc(C(=O)NNC(=O)c2ccccc2)cc1,n,63,n,x,n,n
COc1ccc(-c2nc3c(Br)c(N)c(Br)cc3o2)cc1,x,n,n,x,n,n
COc1cc(C2C3=C(Nc4ncnn42)c2ccccc2CC3)cc(OC)c1OC (stereo unspecified),n,75.4,n,n,n,60.8
O=C(Nc1ccccc1Cl)c1ccc(C(=O)Nc2ccccc2Cl)cc1,x,x,n,x,x,x
COc1ccccc1NC1=CC(=O)CC(c2ccccc2)C1 (stereo unspecified),n,51.8,n,n,n,n
CCOC(=O)C1(C)CCN1C(=O)c1cc(F)ccc1C (stereo unspecified),x,x,n,x,x,x
Cc1ccc(OCC2Cn3c(nc4c3c(=O)[nH]c(=O)n4C)O2)cc1C (stereo unspecified),n,n,n,n,n,x
c1ccc(-c2cccc(-c3ccccn3)n2)nc1,100,92,88,82,n,83
O=C1O/C(=C/c2ccccc2)c2ccccc21,n,n,n,n,n,x
COc1ccc(N(C(=O)Cc2cccs2)C(C(=O)NC2CCCC2)c2ccncc2)cc1 (stereo unspecified),n,n,n,n,n,x
COc1ccc(-c2cc3onc(-c4c(Cl)cccc4Cl)c3c(=O)n2C)cc1,x,n,n,n,n,x
COc1cc(C2CC(=O)C3=C(C2)Nc2ncnn2C3c2cccs2)cc(OC)c1OC (stereo unspecified),n,n,n,n,n,x
O=C(COC(=O)c1cc[n+]([O-])cc1)NC(=O)c1ccc(OC(F)F)cc1,x,n,n,n,n,x
Cc1ccc(C(=O)CCNc2ccc(F)c(Cl)c2)o1,n,72.7,n,n,n,n
CCCN1Cc2cc(OC)ccc2-c2ccccc2S1(=O)=O,x,x,n,x,n,x
CCN(CC)c1ccc(/C=N/NC(=O)c2cccc(S(=O)(=O)N3CCOCC3)c2)c(O)c1,102,64,89,75,n,n
C(=N\N=C\c1ccccn1)/c1ccccn1,n,n,n,n,n,x
Cc1ccc(NS(=O)(=O)c2ccc(Cl)c(C(=O)Nc3cccc(C(=O)O)c3)c2)cc1,n,n,n,n,n,x
Cc1ccccc1S(=O)(=O)Cc1ccc(C(=O)N2CC(C)CC(C)C2)o1 (stereo unspecified),n,n,n,n,n,x
CC(=O)N1C(C(=O)O)Cc2c([nH]c3ccccc23)C1C (stereo unspecified),n,n,n,x,n,x
C/C(=N\NC(=O)C1COc2ccccc2O1)c1ccccn1 (stereo unspecified),n,73,n,n,n,n
CN(C)CCCNS(=O)(=O)c1ccc(N2CCN(Cc3ccc4c(c3)OCO4)CC2)c([N+](=O)[O-])c1,n,62.4,n,n,n,n
CC1CCN(C(=O)c2cc3c(ccc4ccccc43)o2)CC1,n,n,n,n,n,n
O=C(NNc1ccnc2cc(Cl)ccc12)C1CCCCC1,n,69,n,127,n,64
C/C(=N\NC(=O)c1ccccc1Cl)c1ccccn1,n,89,92,93,n,n
Cc1nnc(SCC(=O)c2c(N)n(C3CC3)c(=O)[nH]c2=O)n1-c1ccccc1,x,n,n,n,n,x
S=C(Nc1ccc(Cl)cc1)c1nc2ccccc2s1,n,n,n,x,n,x
NC1=NC[C@H](c2ccccc2)N1CCc1cc(C(F)(F)F)cc(C(F)(F)F)c1,n,71.0,n,n,n,n
Oc1ccc(/C=N/Nc2cccc3cccnc23)c(O)c1,n,n,n,x,n,x
